Screens: PubChem, National Center for Advancing Translational Sciences (NCATS)
Tau ThT inhib – tau fibrillization inhibition (ThT binding); recombinant tau K18 P301L, heparin-induced fibrillization, ThT fluorescence; actives 2.1% (n = 270,000); Potency, µM (doses to about 57.4 µM), for the others: top-dose activity, negative = inhibition, usual class: inhibitors; also: nearly all actives have a fitted effect of over 55% in size
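Fibril formation assay: tau K18 P301L at 15 uM with trace Alexa 594 label, heparin inducer 20 uM, pH 7 sodium acetate buffer, 37 C for 6 hr; endpoint ThT signal.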
Gal4-VP16 FLuc – Gal4-VP16 reporter inhibition counter-screen; Drosophila S2 Gal4-VP16 UAS-luciferase, luminescence, 20 h; Potency, µM (series often up to 53.6 µM), for the others: at the top dose activity, negative = inhibition, hits mostly inhibitors; actives 3.5% (n = 310,000); AID 2546;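 also: Gal4-VP16 expression switched on by copper sulfate through the metallothionein promoter; nearly all actives have a fitted effect of over 50% in size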
RORg inh – blocks mouse ROR gamma transcriptional activity | Potency, µM (titrated, usually from 53.6 µM), inactives show at the highest dose activity change, negative = inhibition, actives largely listed as inhibitors | Drosophila S2 Gal4-RORgamma UAS-luciferase reporter, 20 h | actives 5.4% (n = 310,000) | P51450; also: nearly all actives have a fitted effect of over 60% in size
Target sequence (P51450 whole entry, looked up, the tested form may be a part): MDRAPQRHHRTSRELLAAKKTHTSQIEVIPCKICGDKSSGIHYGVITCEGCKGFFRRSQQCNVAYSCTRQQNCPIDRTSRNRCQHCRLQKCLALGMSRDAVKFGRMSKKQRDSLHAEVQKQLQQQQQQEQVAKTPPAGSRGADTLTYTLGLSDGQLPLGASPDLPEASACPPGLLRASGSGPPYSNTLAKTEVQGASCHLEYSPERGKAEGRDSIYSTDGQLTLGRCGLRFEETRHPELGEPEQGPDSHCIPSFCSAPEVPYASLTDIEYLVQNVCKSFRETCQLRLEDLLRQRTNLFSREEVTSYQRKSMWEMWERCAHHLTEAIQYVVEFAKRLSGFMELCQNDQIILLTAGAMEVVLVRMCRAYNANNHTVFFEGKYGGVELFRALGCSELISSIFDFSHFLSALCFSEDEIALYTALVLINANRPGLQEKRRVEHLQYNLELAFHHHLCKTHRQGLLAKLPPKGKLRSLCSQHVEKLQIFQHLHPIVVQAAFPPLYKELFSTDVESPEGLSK
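Luciferase reporter read in Schneider cells carrying Gal4-RORγ (mouse) and UAS-Photinus luciferase; cells given compound 1 h before 700 uM copper sulfate induction, then incubated 20 h at ambient temperature.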
Tau fluor counter – counter-screen for tau fibril formation inhibitors; Potency, µM (top dose mostly 57.7 µM), without a hit: top-dose activity change, negative = decrease; tau K18 P301L Alexa594 fluorescence, heparin fibrillization; actives 0.93% (n = 280,000); also: nearly all actives have a fitted effect of over 55% in size
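Human tau K18 P301L (15 uM unlabeled, 0.24 uM Alexa 594-labeled) in 100 mM sodium acetate pH 7 with 20 uM heparin, 6 hr at 37 C. ThT 30 uM added, 1 hr ambient; Alexa 594 FP and total fluorescence read at 555/632 nm.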
Tau FP inhib – tau fibrillization inhibition (FP). P10636. K18 P301L tau heparin fibrillization, Alexa594 FP, 6 h. Potency, µM (series often up to 57.7 µM), without a hit: at the highest dose activity, negative = inhibition, usual class: inhibitors. actives 0.39% (n = 280,000). AID 1468; also: nearly all actives have a fitted effect of over 55% in size
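Read-out: fluorescence polarization of Alexa 594-labeled tau (0.24 uM), 555 nm excitation, 632 nm emission. Mixtures held 15 uM unlabeled K18 P301L, compound and 20 uM heparin, pH 7 acetate buffer, incubated 6 hr at 37 C.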
Starred values were filed as active, the others as inactive; ? = inconclusive; nt = not tested or not shown; [ ] = dose if it differs, or a comment. A selection: hits, their analogues and other compounds. The true share with any hit is near 7.3%. Calls follow the shape of the dose curve; as a rule, active = well fitted curve in the direction sought with a large enough effect; inconclusive = small, poorly fitted or top-dose-only effect, or another doubt; inactive = no such curve, though single readings can be large; an effect the other way counts as inactive or inconclusive. % is scaled to controls: 0 for no effect and ±100 for the full control effect; potency is read from the fitted curve at half-maximal effect.

SMILES	Tau ThT inhib	Gal4-VP16 FLuc	RORg inh	Tau fluor counter	Tau FP inhib
O=C1NC(NS(=O)(=O)c2ccccc2)(C(F)(F)F)C(=O)N1Cc1ccccc1 (configuration not stated)	nt	0%	-9%	nt	nt
COC(=O)C1=C(c2ccccc2)c2ccccc2S(=O)(=O)N1CC(=O)Nc1cccc(C(C)=O)c1	3%	nt	nt	?	?
COc1nn(CC(=O)N2N=C(C)CC2(O)C(F)(F)F)cc1[N+](=O)[O-] (configuration not stated)	3%	-1%	3.2µM*	0%	8%
CC1/C=C/C=C/C=C/C=C/C=C/C=C/C=C/C(OC2OC(C)C(O)C(N)C2O)CC2O[C@@](O)(CC(O)CC(O)C(O)CCC(O)CC(O)CC(=O)OC(C)[C@H](C)C1O)CC(O)C2C(=O)O (some centres not stated)	4µM*	-1%	-9%	?	4µM*
CCC1CN(C(=O)Nc2cc(Cl)c(OC)cc2OC)c2ccccc2O1 (configuration not stated)	0%	nt	nt	-9%	3%
CSc1ncccc1C(=O)Nc1ncc(C)s1	nt	-21%	11µM*	nt	nt
CC(=O)c1ccc(NC(=O)CSc2nnc(-c3ccco3)c(-c3ccco3)n2)cc1	4µM*	12%	-20%	?	8.9µM*
CCNc1ccc(C(=O)NN=C2CCCC2)cc1[N+](=O)[O-]	8.9µM*	-19%	?	-18%	4%
COC(=O)c1ccccc1NC(=S)N1CCN(c2ccccn2)CC1	-1%	-11%	-14%	-5%	1%
CCOc1ccc(-c2c[n+]3c(n2-c2ccccc2)CCCCC3)cc1	6%	3.5µM*	?	1%	2%
Cc1cccc(C)c1NC(=O)c1nc(S(=O)(=O)Cc2ccccc2)ncc1Cl	nt	5µM*	10µM*	nt	nt
O=C(Nc1cccc(Cl)c1)c1cc(N=Nc2ccc([N+](=O)[O-])cc2Cl)ccc1O	0.89µM*	?	?	1.1µM*[quencher]	8.9µM*
O=C(/C=C/c1ccc(Br)cc1)NC(=S)N1CCOCC1	-27%	0.4µM*	0.71µM*	-24%	-8%
Cc1ccc2occ(CC(=O)Nc3ccc(Cl)c(C(F)(F)F)c3)c2c1	0%	nt	nt	?	14µM*
Cn1c(=O)oc2cc(S(=O)(=O)CCC(=O)NCc3ccc(Cl)cc3)ccc21	?	nt	nt	-13%	-11%
CCCC(=O)NC(c1ccccc1OC)c1ccc2cccnc2c1O (configuration not stated)	-10%	2.2µM*	5µM*	-11%	14%
Cc1cccc(C)c1NC(=O)Cn1nc(C)c2sc3ccccc3c2c1=O	-13%	nt	nt	-13%	0%
CC1CCCCN1S(=O)(=O)c1ccc(C(=O)Nc2nnc(-c3ccccn3)o2)cc1 (configuration not stated)	0%	5µM*	2µM*	-8%	-1%
CSCC[C@H](NC(=O)[C@H](Cc1ccccc1)NC[C@@H](NC[C@@H](N)CS)C(C)C)C(=O)O	25µM*	1%	23%	-15%	?
CCn1cc(C(=O)NCCc2ccccc2)c(=O)c2cc(S(=O)(=O)N3CCc4ccccc4C3)ccc21	-7%	nt	nt	-27%	-8%
Cc1cc(C)c(C)c(OCCCn2ccnc2)c1	-16%	-10%	16µM*	-8%	4%
CCNC(=S)N/N=C/c1ccccc1[N+](=O)[O-]	4%	?	4.5µM*	0%	5%
CCOC(=O)C1CCN(CC(=O)c2c(C)n(C)c3ccc(OC)cc23)CC1	nt	-1%	-1%	nt	nt
Clc1ccc(CSc2nc(NCCc3ccccc3)c3ccccc3n2)cc1	-10%	nt	nt	-11%	-3%
CCc1ccc(NC(=O)C(Cc2ccccc2)NS(=O)(=O)c2ccc3c(c2)CCN3C(C)=O)cc1 (configuration not stated)	-3%	nt	nt	-19%	-1%
SMILES	Tau ThT inhib	Gal4-VP16 FLuc	RORg inh	Tau fluor counter	Tau FP inhib
CNC(=S)N(CCc1c(C)[nH]c2ccc(Cl)cc12)Cc1cc(OC)c(OC)c(OC)c1	-4%	2%	-14%	-6%	-4%
O=C(O)c1cc(N/N=C/c2ccc(-c3ccccc3)cc2)ccc1Cl	nt	-7%	0%	nt	nt
O=C(COC(=O)c1ccc(O)cc1)Nc1ncc(Cl)cc1Cl	-3%	18%	?	1%	1%
Cc1ccccc1C(=O)Nc1c(C(=O)Nc2cccc(F)c2)oc2ccccc12	1%	nt	nt	-27%	?
O=C(c1cc(-c2ccc(Cl)c(Cl)c2)on1)N1CCOCC1	nt	0%	9%	nt	nt
C=C(Br)Cn1c(CC)nc2ccccc21	-5%	0%	-35%	-3%	-9%
CC(=O)c1cccc(NC(=O)Cn2c(=O)c(CNc3ccc(C)cc3)cc3cc4c(cc32)OCCO4)c1	-17%	nt	nt	18µM*[quencher]	?
